Test results as given in PubChem BioAssay (EPA / NIEHS).
Values joined by “and” are separate entries in the source; they are usually repeats but may differ in a detail not shown here. Equal entries are not always repeated. Some structures have more than one record in an assay (separate samples or runs), and their calls can disagree. Active and inactive are the calls of the source. How the source made its calls: active means hit-call score of the fitted dose curve at least 0.9, where 1 is the maximum; inactive means score below 0.9.

The compounds below were run on Pyruvate Dehydrogenase Kinase 4 (PDK4), PDK4 (gene 5166) (assay: LTEA_HepaRG_PDK4: Life Technologies and Expression Analysis (LTEA) Assay for Pyruvate Dehydrogenase Kinase 4 (PDK4) using HepaRG (AID 2283525)). Conditions: mRNA level, 48 h; actives raise or lower the signal.
Experimental: LTEA_HepaRG is a cell based, multiplexed-readout assay that uses HepaRG, a human liver cell line, with measurements taken at 48 hours after chemical dosing on a 96-well plate.LTEA_HepaRG_PDK4 is one of 102 assay component(s) measured in the LTEA HepaRG cell culture assay. It is a marker of Diseases associated with PDK4 including Platelet Glycoprotein Iv Deficiency and Diabetes Mellitus, Noninsulin-Dependent.Data from the assay component LTEA_HepaRG_PDK4 was analyzed into 1 endpoint. This assay endpoint, LTEA_HepaRG_PDK4, was analyzed with bidirectional fitting relative to DMSO as the negative control and baseline of activity. Using a type of inducible reporter, measures of mRNA induction for gain or loss-of-signal activity can be used to understand regulation of transcription factor activity. To generalize the intended target to other relatable targets, this assay endpoint is annotated to the kinase intended target family, where the subfamily is serine/threonine kinase.
A total of 1060 chemcials from the ToxCast library were tested in eight-point concentration-response experiments. Cell culture and cytotoxicity assays were conducted at Thermo Fisher Scientific's Custom Services facility (Madison, WI). A single lot of human HepaRG cells (Thermo Fisher Scientific, Frederick, MD) was used for the cell culture experiments. 96-well format collagen type I coated plates of human HepaRG cells were prepared using established methods. Briefly, cryopreserved HepaRG cells were thawed, plated at a density of approximately 100,000 cells/well in HepaRG Thaw, Plate, and General Purpose media (HPRG770, Thermo Fisher Scientific), and incubated for 48 hours. 0.5% DMSO was selected as vehicle control to balance the requisite need of DMSO in HepaRG cultures to maintain differentiation (for example, baseline metabolism, proportions of hepatocytes vs. cholangiocytes), while enabling further hepatic receptor pathway activation (for example, PXR and CAR) in response to chemical exposure. 48 hours after plating, the culture medium was replaced with HepaRG Serum-Free Incudtion Media. Cells were exposed to each test chemical in duplicate and maintained in CO2 incubators for another 48 hours. Chemical plates were thawed to room temperature and 200x concentrations of treatment groups were prepared. 8-point conentration-reponse curves were made with the highest exposure at 100 uM, followed by half-log dilutions, all in 0.5% DMSO. Each test plate contained variouse controls, induction positive controls (1mM phenobarbital), cytotoxicity positive controls ([…] aflatoxin B1), vehicle controls (0.5% DMSO), and total lysis controls (0.5% DMSO). Cell morphology images were taken using an Essen IncuCyte FLR automated microscope, with six 96-well plates imaged in about 24 minutes. Images were captured and exported and JPEG files. Spent culture media was transfered to black-well plates for the LDH assay, and remaining media was sorted at -80 C for later use. Cells were treated with RLT buffer and frozen until shipped for gene expression analysis. Total RNA was isolated from the cell suspension in 75 uL of Buffer RLT (Qiagen, Germantown, MD 20874) by Quintiles/Expression Analysis (Durham, NC) using a custom isolation procedure. Total RNA from each plate well was transferred to a preamplification plate. Fluidigm's 96.96 Dynamic ArrayTM (Fluidigm, Amsterdam, the Netherlands) technology was used for gene expression analyses by quantitative reverse transcription polymerase chain reaction (qRT-PCR, performed by Quintiles/Expression Analysis, Durham, NC)89. Standard TaqManTM Assays (Applied Biosystems/ThermoFisher Scientific, Foster City, CA) were used to assess the expression of 93 genes selected based on their selectivity and sensitivity to important hepatic receptors known to be modulated by environmental chemicals; importance in human hepatocyte functionality; and hepatotoxicity. […]
In the case of `CC(C)CCCCCCc1ccc(O)cc1`, the outcome is reported as “inactive”. In the case of `CCOC(=O)C(C)Oc1ccc(Oc2cnc3cc(Cl)ccc3n2)cc1` (stereo not given), the AC50 is reported as 70 µM (active). In the case of `COCCO`, the outcome is reported as “inactive”. With `CCNc1nc(N)nc(Cl)n1` the outcome was “inactive”. `Oc1ccc(C(c2ccc(O)cc2)C(Cl)(Cl)Cl)cc1` was tested, and the outcome was “inactive”. With `CCCOC(=O)c1ccc(C(=O)OCCC)nc1` the outcome was “inactive”. For `CCCCC(CC)COC(=O)c1ccccc1C(=O)O` (stereo not given), the AC50 was 79.9 µM (active). For `CCC(C)OC(=O)N1CCCCC1CCO` (stereo not given), the outcome was “inactive”. For `COC(=O)c1ccc(I)cc1S(=O)(=O)NC(=O)Nc1nc(C)nc(OC)n1`, the outcome was “inactive”. For `CCCOC(=O)NCCCN(C)C`, the outcome was “inactive”. In the case of `CCCN(CCC)c1c([N+](=O)[O-])cc(C(F)(F)F)c(N)c1[N+](=O)[O-]`, the outcome is reported as “inactive”. `CCCCOC(=O)[C@@H](C)Oc1ccc(Oc2ccc(C(F)(F)F)cn2)cc1` was tested, and the outcome was “inactive”. For `CCCCCOC(=O)COc1cc(N2C(=O)C3=C(CCCC3)C2=O)c(F)cc1Cl`, the outcome was “inactive”. `c1ccc(Nc2ccccc2)cc1` was tested, and the outcome was “inactive”. For `CC1(C)C(C=C(Cl)Cl)C1C(=O)OCc1cccc(Oc2ccccc2)c1` (stereo not given), the outcome was “inactive”. For `S=C(S)NCCNC(=S)S.[Mn+2].[S-]C([S-])=NCCN=C([S-])[S-].[Zn+2]`, the outcome was “inactive” and the AC50 was 3.66 µM (active) and 3.63 µM (active). In the case of `N#CSCSc1nc2ccccc2s1`, the AC50 is reported as 32.9 µM (active). `S=C([S-])NCCNC(=S)[S-].[Mn+2]` was tested, and the AC50 was 5.86 µM (active). For `CCSC(=O)N(CC(C)C)CC(C)C`, the outcome was “inactive”. `CCCCOC(=O)C(C)Oc1ccc(Oc2ccc(C(F)(F)F)cn2)cc1` (stereo not given) was tested, and the outcome was “inactive”. With `O=C(O)C1(C(=O)Nc2ccc(Cl)cc2Cl)CC1` the AC50 was 7.18 µM (active). In the case of `CCOC(=O)COc1cc(-n2ncc(C(F)(F)F)c(C)c2=O)c(F)cc1Cl`, the outcome is reported as “inactive”. In the case of `C[C@]12C[C@H](O)[C@H]3[C@@H](CCC4=CC(=O)CC[C@@]43C)[C@@H]1CC[C@@H]2C(=O)CO`, the outcome is reported as “inactive”. With `CSC(=O)c1cccc2nnsc12` the outcome was “inactive”. `CC(C)(C)[C@@H](O)[C@@H](Cc1ccc(Cl)cc1)n1cncn1` was tested, and the outcome was “inactive”. With `CCOC(=O)NCCOc1ccc(Oc2ccccc2)cc1` the outcome was “inactive”. For `C#C[C@]1(O)CC[C@H]2[C@@H]3CCC4=CC(=O)CC[C@@H]4[C@H]3CC[C@@]21CC`, the AC50 was 0.442 µM (active). With `CCCCOCCOCCOCc1cc2c(cc1CCC)OCO2` the AC50 was 17.8 µM (active). `CCCCCCC(C)OC(=O)COc1nc(F)c(Cl)c(N)c1Cl` (stereo not given) was tested, and the outcome was “inactive”. In the case of `CCCCC(CC)CN1C(=O)C2C3C=CC(C3)C2C1=O` (stereo not given), the AC50 is reported as 81.3 µM (active). `CC(=O)S[C@@H]1CC2=CC(=O)CC[C@]2(C)[C@H]2CC[C@@]3(C)[C@@H](CC[C@@]34CCC(=O)O4)[C@H]12` was tested, and the AC50 was 50 µM (active). `CN(C)C(=O)Nc1ccc(Cl)c(Cl)c1` was tested, and the outcome was “inactive”. In the case of `CCN(CC)C(=O)c1cccc(C)c1`, the outcome is reported as “inactive”. `COC(=O)c1ccccc1C(=O)O` was tested, and the outcome was “inactive”. For `COc1c(Cl)ccc(Cl)c1C(=O)O`, the outcome was “inactive”. `C[C@]12CC[C@@H]3c4ccc(O)cc4C[C@@H](CCCCCCCCCS(=O)CCCC(F)(F)C(F)(F)F)[C@H]3[C@@H]1CC[C@@H]2O` (stereo not given in full) was tested, and the AC50 was 12.7 µM (active). For `O=C(O)c1ccccc1`, the outcome was “inactive”. With `C=CCOC(Cn1ccnc1)c1ccc(Cl)cc1Cl` (stereo not given) the AC50 was 29 µM (active). In the case of `CCOC(=O)C(C)Oc1ccc(Oc2nc3ccc(Cl)cc3o2)cc1` (stereo not given), the outcome is reported as “inactive”.
